Among all 13,000 compounds or so, about 3,200 (25%) showed an effect of 50% or more. This is one part of the list.
System: P. falciparum stage V gametocytes
Design: BacTiter-Glo ATP luminescence viability of purified stage V gametocytes in 384-well plates, per cent inhibition versus DMSO
Conditions: 48 h, 5 µM; inhibitor

SMILES | % Inhibition [%]
Oc1ccc(Cl)cc1CN1CCC2(CCCN(CC3CCC3)C2)C1 (stereo not shown) [TCMDC-124637] | -23.05
O=C(Nc1cccc(CN2CCCN(Cc3cccnc3)CC2)c1)c1cc2ccccc2s1 [TCMDC-141868] | 50.41
Cc1ccccc1N1CCN(c2ccc(C(=O)NC(C)C)cn2)CC1 [TCMDC-134577] | -17.52
CCc1sc(N2CCC(C)CC2)nc1C(=O)Nc1ccc(F)cc1C(F)(F)F [TCMDC-134663] | -1.278
CCCCCN1CCCC1CNS(=O)(=O)c1cccc(C(=O)Nc2cccc(C(F)(F)F)c2)c1 (stereo not shown) [TCMDC-133686] | -82.32
Cc1cccc2nc(-c3cccc(-c4ccc(C(=O)NCCc5ccc(O)c(=O)[nH]5)cc4)c3)[nH]c12 [TCMDC-132490] | -25.23
COc1ccc(-c2cnc3ccc(NC4CCC(O)CC4)nn23)cn1 (stereo not drawn) [TCMDC-136694] | 36.86
Cc1cc(N[C@@H](CC(C)C)C(=O)NCCOc2ccccc2)nc(NCCc2ccc(F)cc2)n1 [TCMDC-134795] | 47.6
CCc1nc2nc(C)cc(Nc3cc(C)cc(C)c3)n2n1 [TCMDC-124402] | 51.49
COc1ccc2nc3cc(Cl)ccc3c(NCCCO)c2c1 [TCMDC-124144] | 20.12
CCn1cc(C=C2Oc3c(ccc(O)c3CN3CCCCC3C)C2=O)c2ccccc21 (stereo not shown) [TCMDC-124886] | 27.57
CSc1sc(NC(=O)Nc2cccc(C(F)(F)F)c2)cc1C#N [TCMDC-123772] | -46.48
O=C(c1cccs1)N(Cc1cccc(-c2ccc(CNCCc3ccccc3)cc2)c1)C1CCN(Cc2ccccc2)CC1 [TCMDC-140566] | 66.5
COc1ccc(Nc2ccnc3cc(-c4ccccn4)ccc23)cc1OC [TCMDC-138207] | -27.22
COc1cc2c(c(Cl)c1OC)CCN(C(=O)C(F)(F)F)CC2c1ccccc1 (stereo not shown) [TCMDC-132071] | 93.25
COc1ccc2nccc([C@@H](O)CN3CCC(NCc4cc5c(F)ccc(F)c5[nH]4)CC3)c2n1 [TCMDC-140749] | 33.6
COc1ccc(Nc2nc(NC3CCN(Cc4ccccc4)CC3)cc(-c3ccncc3)n2)cc1 [TCMDC-134021] | -30.5
CC1(C)CCCC(=Cc2ccc(Br)cc2)C1(O)Cn1ccnc1 (stereo not shown) [TCMDC-125214] | 19.91
CCCC1N=C(N)N=C(N)N1c1ccc(OC)cc1 (stereo not shown) [TCMDC-131295] | -30.41
Cc1nc2nc(N)nc(N)c2c(C)c1Cc1c(Cl)cccc1Cl [TCMDC-137638] | 65.23
COc1c(Br)cc(Br)cc1C(C)=O [TCMDC-123841] | -7.365
O=C(Nc1cccc(OC2CCN(Cc3ccccc3)CC2)c1)Nc1cccc([N+](=O)[O-])c1 [TCMDC-139544] | -4.381

SMILES | % Inhibition [%]
Clc1cccc(C23N=C(Nc4nc5ccccc5[nH]4)NC2(c2ccccc2)NC(Nc2nc4ccccc4[nH]2)=N3)c1 (stereo not shown) [TCMDC-139089] | 3.895
Cc1ccccc1C(O)CNc1ccnc(Nc2cccc(C#N)c2)n1 (stereo not shown) [TCMDC-136566] | 9.635
Cc1[nH]c(CNCCCNc2cc(=O)c3ccccc3[nH]2)c(Br)c1Br [TCMDC-139780] | -12
CC1CN(Cc2ccccc2)CCN1c1ccc(NC(=O)c2ccc(F)cc2)cc1 (stereo not shown) [TCMDC-135002] | -13.42
CCNc1cc(C(=O)N[C@@H](Cc2ccccc2)[C@H](O)CNC(C)(C)Cc2cccc(OC)c2)cc(N2CCCC2=O)c1 [TCMDC-134574] | 1.402
Cc1nc(-c2cccc(C(F)(F)F)c2)n2nc(Nc3ccc(OCCN4CCCC4)cc3)ncc12 [TCMDC-138911] | 108.6
CCCCCC(C)NC[C@@H](O)[C@H](Cc1ccccc1)NC(=O)c1cc(NCC)cc(N2CCCCS2(=O)=O)c1 (stereo partly drawn) [TCMDC-135293] | 40.73
CN1CCN(CCCN(Cc2ccc(-c3cccc(CNCc4ccc5c(c4)OCO5)c3)cc2)C(=O)NCCc2ccccc2)CC1 [TCMDC-140947] | 67.47
CC(C)(C)NCCN(Cc1ccc(-c2ccc(C(F)(F)F)cc2)cc1)C(=O)Cn1c(CCc2cccc(F)c2F)nc(=O)c2ccccc21 [TCMDC-141080] | 105.1
CN1CCC(N2CCN(Cc3cccc(-c4ccc(-c5nc6ccc(F)cc6[nH]5)cc4)c3)CC2)CC1 [TCMDC-133858] | 97.12
O=C(NCc1ccc(F)cc1)Nc1cccc(-c2ccc(-c3nc4ccc(F)cc4[nH]3)cc2)c1 [TCMDC-133301] | -42.08
COc1ccc(-c2cccc(NC(=O)c3ccc(C#N)cc3)c2)cc1CNC(C)C [TCMDC-132610] | 13.1
CCC(C)NS(=O)(=O)c1ccc2nc(Nc3ccc(C)c(Cl)c3)n(C3CCCCC3)c2c1 (stereo not drawn) [TCMDC-136233] | -49.77
COc1ccc(CNC(=O)c2cnc3c(O)cccc3c2Nc2cccc(NC(=O)c3ccc(F)cc3)c2)cc1.O=C(O)C(F)(F)F [TCMDC-139605] | 78.77
CCC1CCCCN1S(=O)(=O)c1ccc(OC)c(N2CCN(C(=O)C(Cl)(Cl)Cl)CC2)c1 (stereo not drawn) [TCMDC-139255] | 3.13
CCCCC(CCCC)CN1C(=O)C(c2ccccc2)(c2ccccc2)N=C1N [TCMDC-136878] | -47.08
O=C(/C=C/c1ccc(Cl)c(Cl)c1)NC1CCN(CCNC(=O)c2cccc(Cl)c2)CC1 [TCMDC-141950] | -32.49
O=C(Nc1cccc(CN2CCN(C(=O)c3cccc(F)c3)CC2)c1)c1ccco1 [TCMDC-136324] | 35.66
O=C(Nc1cccc(CN2CCCN(Cc3ccc(O)cc3)CC2)c1)c1ccc2ccccc2c1 [TCMDC-141857] | 26.89
O=C(Nc1ccc(Oc2ccccc2)cc1)N(CCN1CCCC1)Cc1ccc(-c2ccc(CN3CCNCC3)cc2)cc1 [TCMDC-139652] | 103.6
N#Cc1ccc(NC(=O)Nc2ccc(OC(F)(F)F)cc2)cc1 [TCMDC-123773] | 69.14
COc1ccc2nc3ccccc3c(NCCN3CCN(C)CC3)c2c1 [TCMDC-138017] | 69.17

SMILES | % Inhibition [%]
O=c1cc(NCCCNC2CCCc3c2cc(Cl)c(Cl)c3Cl)[nH]c2ccccc12 (stereo not drawn) [TCMDC-139478] | 2.268
Cc1[nH]c(C)c([N+](=O)[O-])c(=O)c1-c1ccc(Oc2ccc(OC(F)(F)F)cc2)cc1 [TCMDC-135555] | -1.899
O=c1cc(NCCCNCc2cc(Cl)cc(Cl)c2OCc2ccc(Cl)cc2)[nH]c2ccccc12 [TCMDC-139604] | -52.63
O=C(NC1CC1)c1cnc(N2CCC(COc3cccc(F)c3)CC2)c(Cl)c1 [TCMDC-134030] | 7.356
N#Cc1ccc2c(c1)CCN(CCC1CCC(NC(=O)/C=C/c3cc(Br)cs3)CC1)CC2 (stereo not drawn) [TCMDC-139841] | -33.15
CC1(C)N=C(N)N=C(N)N1OCCCOc1ccc([N+](=O)[O-])cc1 [TCMDC-131610] | 2.796
CCCCC([C@@H](Cc1ccc2ccccc2c1)C(=O)N[C@H](C(=O)NC)C(C)(C)C)N(O)C=O (stereo partly drawn) [TCMDC-140405] | 29.38
Cc1cccc2[nH]c(-c3cccc(-c4ccc(NC(=O)Cc5ccon5)cc4)c3)nc12 [TCMDC-136906] | -38.48
CCOC(=O)C(C(C)=O)C(c1ccccc1)C(C(C)=O)C(=O)OCC (stereo not shown) [TCMDC-125515] | 28.08
CN(C)CCOc1ccc(-c2cc(-c3ccncc3)c(-c3ccc(Cl)c(O)c3)o2)cc1 [TCMDC-141227] | 36.77
Nc1cccc(CNCc2ccc(-c3cccc(-c4nc5ccccc5[nH]4)c3)cc2)c1.O=C(O)C(F)(F)F [TCMDC-132924] | -75.75
COc1cc(C)nc2ccc(NC(=O)COCC(=O)Nc3ccc4nc(C)cc(OC)c4c3)cc12 [TCMDC-139461] | 62.71
CN1CCN(Cc2cc3cc(NC(=O)/C=C/c4ccc(Cl)cc4)ccc3s2)CC1 [TCMDC-135631] | -73.77
N=C(N)c1nc2ccccc2s1 [TCMDC-123945] | 9.097
Cc1nc(N2CCC(C)CC2)c2c3c(sc2n1)CCCC3 [TCMDC-125646] | 3.329
CC1(C)N=C(N)N=C(N)N1OCc1cc(Cl)c(Cl)cc1CON1C(N)=NC(N)=NC1(C)C [TCMDC-131611] | -27.6
CSc1ccc(CN2CCC(NC(=O)c3ccc(-c4ccc(N(C)C)cc4)s3)CC2)cc1 [TCMDC-134342] | -80.35
CC(=O)c1c(CC(=O)O)c2ccccc2n1O [TCMDC-131414] | 58.24
OCc1ccc(-c2cncc(Nc3ccc(F)c(Cl)c3)c2)cc1 [TCMDC-136671] | -20.21
COc1ccc(Cl)cc1-c1nc(C(=O)NCCN2CCCCC2)c(C(C)C)s1 [TCMDC-133715] | 16.92

Reference: PMC4552634, “A New Set of Chemical Starting Points with Plasmodium falciparum Transmission-Blocking Potential for Antimalarial Drug Discovery” (PLoS ONE, 2015)
